A selection: hits, their analogues and other compounds. The true share with any hit is near 1.6%.
MOR-DOR ag: agonists of OPRM1-OPRD1 heterodimerization, primary screen, cell-based, luminescence | 0.3% of 340,000 active | AID 504326, 2011 | cells | Mu-type opioid receptor (Homo sapiens) + Delta-type opioid receptor (Homo sapiens), … | activation, % at 9.3 µM; in the data active = activation above about 18%;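 note: 0% = vehicle-treated cells and 100% = reference agonist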
Target sequence (P35372 whole entry, looked up): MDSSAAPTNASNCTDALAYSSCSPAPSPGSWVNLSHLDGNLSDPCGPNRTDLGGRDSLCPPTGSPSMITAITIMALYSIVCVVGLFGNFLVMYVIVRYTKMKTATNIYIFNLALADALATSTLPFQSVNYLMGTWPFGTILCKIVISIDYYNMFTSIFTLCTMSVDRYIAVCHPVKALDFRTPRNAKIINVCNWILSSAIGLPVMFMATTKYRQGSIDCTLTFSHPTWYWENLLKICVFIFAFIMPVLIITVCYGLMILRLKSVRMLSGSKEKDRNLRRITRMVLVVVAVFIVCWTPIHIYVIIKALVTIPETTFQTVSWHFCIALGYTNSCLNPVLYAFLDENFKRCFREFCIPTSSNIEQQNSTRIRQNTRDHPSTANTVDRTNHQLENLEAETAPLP
Target sequence (P41143 whole entry, looked up): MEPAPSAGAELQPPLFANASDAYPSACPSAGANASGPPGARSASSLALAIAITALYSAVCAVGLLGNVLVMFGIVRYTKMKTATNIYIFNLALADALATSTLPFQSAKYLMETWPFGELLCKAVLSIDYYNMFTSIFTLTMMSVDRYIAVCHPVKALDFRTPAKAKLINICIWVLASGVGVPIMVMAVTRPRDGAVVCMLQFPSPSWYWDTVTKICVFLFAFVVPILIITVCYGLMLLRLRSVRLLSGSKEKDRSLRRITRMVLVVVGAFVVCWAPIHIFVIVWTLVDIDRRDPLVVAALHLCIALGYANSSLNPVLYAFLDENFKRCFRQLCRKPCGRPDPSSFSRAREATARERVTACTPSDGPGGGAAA
HTR2A ag: mouse Htr2a agonists via beta-arrestin recruitment, primary screen, cell-based, luminescence. AID 624169, 2012. 0.66% of 360,000 active. CHO-K1 mHTR2A beta-arrestin complementation; percent of 30 µM serotonin response. activation, % at 7.6 µM. 5-hydroxytryptamine receptor 2A (Mus musculus), P35363;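 active = activation above a run cutoff, the mean activation of all tested compounds plus 3 SD, cut at about 14% in these data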;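 note: 0% = plate median of compound wells and 100% = 30 µM serotonin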
MOR-DOR inv ag: inverse agonists of MOR-DOR heterodimerization, primary screen, cell-based, luminescence | Mu-type opioid receptor (Homo sapiens) + Delta-type opioid receptor (Homo sapiens), … | cell-based MOR-DOR heterodimer luminescence, inverse agonism | inhibition, % at 9.3 µM | 0.21% of 340,000 active | AID 504357, 2011; in the data active = inhibition above about 22%, passing the limit was not always enough;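 note: 0% = cells with DMSO and 100% = wells without cells with DMSO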
HTR5A inv ctr: HTR5A inverse agonists in luminescence cell assay, primary screen, counter-screen for OPRM1-OPRD1 heterodimer inverse agonist project, full-deck HTS. 5-hydroxytryptamine receptor 5A (Homo sapiens), P47898. HTR5A cell line, inverse agonism. inhibition, % at 9.3 µM. 0.083% of 340,000 active. AID 504634, 2011; in the data active = inhibition mostly above about 23%, no sharp cut-off; inactive = mostly below about 18%;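 note: 0% = cells with DMSO and 100% = no-cell wells with DMSO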
HTR5A ag: HTR5A agonists in luminescence cell assay, primary screen, counter-screen for OPRM1-OPRD1 heterodimer agonist project, full-deck HTS | 5-hydroxytryptamine receptor 5A (Homo sapiens), P47898 | 0.61% of 340,000 active | AID 504692, 2011 | cell-based | activation, % at 9.3 µM; in the data active = activation mostly above about 9.5%, no sharp cut-off; inactive = mostly below about 7.6%;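 note: 0% = cells with vehicle only and 100% = reference agonist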
MOR ag counter: OPRM1 agonists via beta-arrestin recruitment, confirmation, counter-screen for mouse HTR2A agonist project, cell-based, luminescence, single concentration; 5.3% of 2,300 active; shares compounds with HTR2A ag; activation, % at 9.3 µM; U2OS OPRM1 beta-arrestin PathHunter; DMSO 0%, DAMGO 9.3 µM 100%; AID 624380, 2012;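 active = mean activation above the mean of DMSO-only wells plus 3 SD, cut at about 0.5% in these data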
m5-HT2A ag conf: mouse HTR2A agonists, beta-arrestin recruitment, confirmation, cell-based, luminescence, CHO-K1 PathHunter, triplicate; 19% of 2,300 active; activation, % at 7.6 µM; shares compounds with HTR2A ag; DMSO 0%, 30 µM serotonin 100%;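 active = mean activation across triplicates above the hit threshold derived in the original primary screen, cut at about 15% in these data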
The depositor's hits bear a star; nt = no result given; ! = not confirmed by another sample.

SMILES	MOR-DOR ag	HTR2A ag	MOR-DOR inv ag	HTR5A inv ctr	HTR5A ag	MOR ag counter	m5-HT2A ag conf
CC(C)c1cc(=O)[nH]c(N2CCN(Cc3ccc4c(c3)OCO4)CC2)n1	-2	20*	8	-5	1	0	19*
COC(=O)c1cc(NC(=O)c2c(F)c(F)c(F)c(F)c2F)cc(C(=O)OC)c1	5	18*	-23	-3	7	0	6
O=C(NN1C(=O)c2ccccc2C1=O)C1CCCCC1	1	-2	-3	-4	1	nt	nt
COc1cc2[nH]c(=S)n(Cc3cccs3)c(=O)c2cc1OC	-3	19*	13	-9	4	-1	-2
COc1cc2[nH]c(C)c(-c3ccccc3)c(=O)c2cc1Cl	nt	25*	nt	nt	nt	-1	14*
O=C1CN(C(=O)C2CCC(=O)N(CCc3ccc(Cl)cc3)C2)CCN1 (stereo not drawn)	-2	17*	13	4	6	-1	2
O=C1c2cccnc2-c2ncccc21	-2	1	10	-10	4	nt	nt
N#CC1(Cc2ccccc2Cl)c2ccccc2C=CN1C(=O)c1ccccc1 (stereo not drawn)	0	19*	0	-9	5	0	-4
Cc1c(Nc2ccc(C=O)cc2)c(=O)n(-c2ccccc2)n1C	-3	5	14	-19	7	nt	nt
OCCc1c[nH]c2cc(F)ccc12	-1	1	3	8	-3	nt	nt
O=C(CC[C@H]1O[C@@H](n2cnc3c(NC(=O)c4ccccc4)ncnc32)[C@H](O)[C@@H]1O)N[C@@H](CO)Cc1c[nH]c2ccccc12	nt	7	nt	nt	nt	nt	nt
O=C(Nc1ccc2c(c1)oc1ccccc12)c1ccc2c(c1)OCO2	4	-6	-21	1	7	nt	nt
CC(C)(C)OC(=O)N1CCc2onc(-c3ccccc3[N+](=O)[O-])c2C1=O	nt	-4	nt	nt	nt	nt	nt
Oc1ccccc1C=NNC(=S)NC1CC2C=CC1C2 (stereo not drawn)	nt	19*	nt	nt	nt	0	6
Cc1ccc(S(=O)(=O)/N=C(/Nc2ccc([N+](=O)[O-])cc2[N+](=O)[O-])c2ccccc2)cc1	5	2	-22	13	-3	nt	nt
O=C1c2ccccc2C(=O)N1CCc1c[nH]c2ccccc12	-1	-3	6	-15	-1	nt	nt
CN(c1ccc(C(=O)N2CCN(Cc3ccccc3)CC2)cc1)S(=O)(=O)c1ccc(Cl)cc1	-1	15*	3	-24	0	0	64*
C=CCOC(=O)c1ccccc1C(=O)OCC1CO1 (stereo not drawn)	-3	23*	16	-8	2	0	4
Cc1cc(C)c2c(=O)[nH]c(SCC(=O)c3ccc(C(C)C)cc3)nc2n1	-1	-1	3	-17	6	nt	nt
COc1cccc(CC2(CO)CCCN(C(=O)c3cc[n+]([O-])cc3)C2)c1 (stereo not drawn)	-3	-1	13	0	-3	nt	nt
CC1(C)CC(=O)c2cc(C(=O)Nn3cnnc3)c(=O)n(-c3ccccc3)c2C1	-2	2	12	14	-6	nt	nt
O=C(Nc1cc([N+](=O)[O-])ccc1F)c1ccc2ccccc2c1	4	1	-22	-7	-3	nt	nt
CC1CCCC(C)N1C(=O)COC(=O)CSc1ccc(C(N)=O)cc1[N+](=O)[O-] (stereo not drawn)	-1	16*	4	7	5	-1	-3
COc1ccc(C(=O)NCC(=O)NCC(c2ccco2)N(C)C)cc1OC (stereo not drawn)	0	-2	-2	13	-4	nt	nt
O=C(Nc1ccc(OC(F)(F)F)cc1)c1cnccn1	0	0	2	-22	4	nt	nt
SMILES	MOR-DOR ag	HTR2A ag	MOR-DOR inv ag	HTR5A inv ctr	HTR5A ag	MOR ag counter	m5-HT2A ag conf
C[C@H]1CCCCO[C@H](CN(C)Cc2ccccc2)[C@@H](C)CN([C@@H](C)CO)C(=O)c2cc(NC(=O)CCC(F)(F)F)ccc2O1	nt	23*	nt	nt	nt	-1	0
CC(CNC(=O)CCCn1ncn2c(cc3occc32)c1=O)c1ccccc1 (stereo not drawn)	-3	16*	13	4	-5	-1	-6
COc1cc(CC(=O)Nc2c(-c3ccccc3)[nH][nH]c2=O)cc(OC)c1	nt	-1	nt	nt	nt	nt	nt
COc1cccc(C=Nc2ccc3c(c2)CCC3)c1O	-2	15*	11	14	-1	-1	-3
Cc1ccc(S(=O)(=O)c2nc(-c3ccc(F)cc3)oc2SCC(=O)NCC2CCCO2)cc1 (stereo not drawn)	-1	15*	5	6	2	-1	-3
CC(C)C(NC(=O)/C(=C\c1ccco1)NC(=O)c1ccco1)C(=O)O (stereo not drawn)	-1	19*	7	5	-1	-1	-4
COc1cccc(CC2(CO)CCCN(Cc3ccc(-c4ccco4)cc3)C2)c1 (stereo not drawn)	3	-5	-14	1	-1	nt	nt
Cc1ccc(Cn2cccc2C2=NC(C)CO2)cc1 (stereo not drawn)	0	14*	-1	3	0	0	-6
Cn1c(Cc2cccs2)nnc1SCC(=O)Nc1ccc(F)cc1F	0	15*	-2	-5	1	0	-4
O=C(CCCOc1ccc(Cl)cc1Cl)N/N=C/c1ccc(Cl)cc1	3	1	-15	4	6	nt	nt
CC1CCC(C(C)C)C(OC(=O)COC(=O)c2ccc(N)cc2)C1 (stereo not drawn)	7	8	-50	-19	4	nt	nt
CC(=O)N1c2ccc(S(=O)(=O)NCCC(=O)Nc3ncccc3C)cc2CC1C (stereo not drawn)	-3	15*	18	5	-1	-1	-4
CCn1cc(C(=O)NCCCN2CCCC(C)C2)c(=O)c2cc(S(=O)(=O)N3CCOCC3)ccc21 (stereo not drawn)	-2	21*	8	9	7	-1	-5
O=C1OC(N2CCN(c3ccccn3)CC2)c2ccccc21 (stereo not drawn)	0	15*	-1	-7	3	-1	23*
COc1ccc(NC(=O)c2cc([N+](=O)[O-])ccc2O)cc1	-1	15*	3	-6	1	-1	-3
CNC(=O)COC(=O)/C=C/c1cccc(F)c1	1	-2	-6	-1	-1	nt	nt
Cc1cc(C)nc(N/N=C/c2ccccc2OCc2ccc(Br)cc2)n1	0	-2	-1	-20	1	nt	nt
CC1=CC(=O)CC(C)(C)[C@@]1(O)/C=C/[C@@H](C)O[C@@H]1O[C@H](CO)[C@@H](O)[C@H](O)[C@H]1O	-2	1	13	3	-1	nt	nt

Source: PubChem (The Scripps Research Institute Molecular Screening Center)
